TDP1 cell CPT: growth inhibition of DT40 Tdp1-/-;hTDP1 cells with camptothecin (screen for TDP1 inhibitors); Potency, µM (top dose mostly 46.2 µM), for the others: at the highest dose activity change, negative = growth inhibition, most hits filed as inhibitors; hit rate 12% among 420,000; AID 686979; chicken DT40 Tdp1-/-;hTDP1 cells + 20 nM CPT, ATP luminescence, 48 h; further: potency means the concentration at half of the fitted maximal effect; nearly all actives have a fitted effect of over 55% in size
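Chicken DT40 Tdp1-/- cells complemented with human TDP1, 400 cells/well, exposed to compounds plus 20 nM camptothecin for at least 48 h at 37 C; viability read as ATP content by CellTiter-Glo luminescence.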
ELG1 DNA repair: inhibitors of ELG1-dependent DNA repair in HEK293T cells; HEK293T ELG1-luciferase reporter, luminescence, 16 h; DNA damage induced by 5-fluorouridine; Potency, µM (doses to about 46.1 µM), inactives show top-dose activity change, negative = inhibition, most hits filed as inhibitors; AID 504467; hit rate 2.3% among 330,000; further: potency means the concentration at half of the fitted maximal effect; nearly all actives have a fitted effect of over 55% in size
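In this reporter screen, reduction of luminescence relative to DMSO vehicle indicated activity. Compounds and 5-fluorouridine were added together to 2,000 cells per well, incubated for 16 hr at 37 °C, then developed with ONE-Glo.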
IL1B secr inh: inhibitors of inflammasome signaling (IL-1 beta secretion) | THP-1 LPS/ATP IL-1B secretion, AlphaLISA, 16 h; active compounds read low | activity change, % at 57.5 µM | hit rate 4.7% among 360,000; in the data active means activity change below about -50%; inconclusive means mostly about -30% to -49%
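THP-1 cells pretreated 1 hr with compounds (up to 57.5 uM final), then stimulated with LPS (250 ng/mL final) plus ATP (1.25 mM final); secreted IL-1B measured by AlphaLISA after 16 hr, decreased signal indicating inhibition.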
Giardia killer: kills Giardia lamblia; Giardia lamblia trophozoite viability; activity change, % at 7.66 µM, hits read low; hit rate 0.15% among 340,000; in the data active means activity change below about -80%; inconclusive means between about -30% and that limit;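 further: parasites exposed to compound for two days anaerobically before the ATP read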
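Each well holds 100 Giardia trophozoites and compound. After two days (48 hrs) at 37 deg C in anaerobic conditions, ATP is quantified by luminescence.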
TDP1 inh: TDP1 (human) enzyme inhibition; Q9NUW8; recombinant TDP1, AlphaScreen DNA substrate cleavage; Potency, µM (top dose mostly 130 µM), without a hit: top-dose activity change, negative = inhibition, hits mostly inhibitors; hit rate 0.28% among 350,000; AID 485290; further: potency means the concentration at half of the fitted maximal effect; nearly all actives have a fitted effect of over 40% in size
Target sequence (Q9NUW8 whole entry, looked up): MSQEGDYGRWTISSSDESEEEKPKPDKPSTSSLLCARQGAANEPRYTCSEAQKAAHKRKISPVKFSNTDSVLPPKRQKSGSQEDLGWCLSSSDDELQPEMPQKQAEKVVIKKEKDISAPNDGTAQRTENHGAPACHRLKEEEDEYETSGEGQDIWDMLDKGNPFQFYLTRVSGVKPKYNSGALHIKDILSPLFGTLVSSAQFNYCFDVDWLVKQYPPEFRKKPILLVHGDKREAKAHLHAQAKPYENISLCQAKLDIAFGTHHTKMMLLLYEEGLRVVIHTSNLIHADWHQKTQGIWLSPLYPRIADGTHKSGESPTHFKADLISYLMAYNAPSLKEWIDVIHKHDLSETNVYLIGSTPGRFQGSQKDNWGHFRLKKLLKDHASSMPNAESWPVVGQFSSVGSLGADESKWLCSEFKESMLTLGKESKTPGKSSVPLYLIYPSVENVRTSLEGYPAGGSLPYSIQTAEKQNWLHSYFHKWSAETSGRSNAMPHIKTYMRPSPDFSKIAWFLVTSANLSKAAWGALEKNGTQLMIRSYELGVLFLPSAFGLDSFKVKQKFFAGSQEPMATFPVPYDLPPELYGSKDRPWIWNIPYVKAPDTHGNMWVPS
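Signal: AlphaScreen proximity between streptavidin donor and anti-FITC acceptor beads on intact substrate. Reaction: Tdp1 1 nM, substrate 15 nM final, 5 min RT after 15 min compound preincubation.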
TDP1 cell noCPT: qHTS for Inhibitors of human tyrosyl-DNA phosphodiesterase 1 (TDP1): qHTS in cells in absence of CPT. DT40 Tdp1-/- hTDP1 cells, no CPT, ATP luminescence, 48 h. hit rate 15% among 420,000. Potency, µM (series often up to 46.2 µM), for the others: at the highest dose activity change, negative = growth inhibition, hits mostly inhibitors; further: potency means the concentration at half of the fitted maximal effect; nearly all actives have a fitted effect of over 55% in size
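Growth kinetics read by CellTiter-Glo luminescence after ≥48 hr at 37 °C. Cells: DT40 Tdp1-/- stably carrying human TDP1, 400 per well, compound exposure in the absence of CPT (DMSO vehicle).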
Numbers without * were called inactive; ? = inconclusive; . = not tested or not shown; [ ] = another dose, or the depositor's remark. Sampled rows, rich in hits. Any-hit rate of the full collection: about 19%. Unless noted, the call rests on the fitted dose curve; in most records, active means well fitted curve in the direction sought with a large enough effect; inconclusive means small, poorly fitted or top-dose-only effect, or another doubt; inactive means no such curve, though single readings can be large; an effect the other way counts as inactive or inconclusive. On the % scale 0 is the no-effect control and ±100 the full control effect.

SMILES	TDP1 cell CPT	ELG1 DNA repair	IL1B secr inh	Giardia killer	TDP1 inh	TDP1 cell noCPT
O=C(CSc1nc(-c2ccccc2F)nc2cc(=O)[nH]n12)Nc1cccc(C(F)(F)F)c1	?	.	.	.	-8%	-19%
CNC(=O)NC(=O)C(C)OC(=O)c1c2c(nc3ccccc13)/C(=C/c1cccs1)CC2 (centres undefined)	21µM*	9.2µM*	-4	-7	0%	18µM*
CCN1CSC(=S)N(Cc2ccccc2)C1	2.6µM*	-1%	-100*	-10	.	4.6µM*
CC1(C)[N+]([O-])=C2C(=[N+]([O-])C1(C)C)c1ccccc1/C2=N\O	-19%	-3%	-6	-98*	2%	-18%
CN(CCC#N)c1ccc(/C=C/c2ccnc3ccccc23)cc1	0.79µM*	.	.	.	.	2µM*
COc1ccc(N2C3=[N+](CCCC3)CC2(C)O)cc1 (centres undefined)	4.1µM*	-15%	6	8	6%	3.7µM*
CCC(CC)c1nnc(NC(=O)c2cc([N+](=O)[O-])ccc2N2CCOCC2)s1	?	-27%	1	-18	2%	18µM*
CCCc1ccc(C#N)c(SC2CC(=O)N(c3ccc(OC)cc3)C2=O)n1 (centres undefined)	7%	23%	24	25	6%	0%
COCCNC(=O)c1cc2c(-c3ccccc3F)nn(C)c2s1	-25%	?	-54*	-9	4%	-23%
Cc1ccc(-c2nn3c(-c4ccco4)nnc3c3ccccc23)cc1S(=O)(=O)NCC1CCCO1 (centres undefined)	?	?	-26	0	6%	5.8µM*
CC(C)n1c(CN(C)c2ccccc2)nc2ccccc21	?	-12%	-8	12	4%	?
CCOc1ccc(NC(=O)CSc2nnc(-c3ccncc3)n2-c2ccccc2)cc1	-1%	.	.	.	-4%	-12%
O=C(O)C1C2C=CC3(CN(Cc4ccncc4)C(=O)C13)O2 (centres undefined)	0%	17%	4	-4	0%	4%
O=C(CC1CCC1)Nc1cccc2c([N+](=O)[O-])cccc12	-6%	.	18	5	.	-17%
COc1ccc(/C=C/C(=O)NC(=S)NNC(=O)c2cccnc2)cc1	?	1%	31	0	7%	?
CCc1nc(N2CCN(CC(=O)NCC3CCCO3)CC2)c(C#N)c2c1COC(C)(C)C2 (centres undefined)	?	?	-8	-8	1%	?
CCOC(=O)c1sc(NC(=O)C2c3ccccc3Oc3ccccc32)c(C#N)c1C	12µM*	.	.	.	-4%	16µM*
COc1cc(/C=C(\C#N)c2nc3ccccc3s2)cc([N+](=O)[O-])c1O	?	?	92	?	8%	16µM*
Cc1ccc(NC(=O)C2CCN(S(C)(=O)=O)CC2)cc1Cl	-13%	?	-61*	-19	.	-4%
C=CCOC(=O)c1ccccc1C(=O)OCC1CO1 (centres undefined)	?	.	-14	-5	.	?
Cc1c(-c2nsc(NC(=O)c3cccs3)n2)nnn1-c1ccc(Cl)cc1	?	.	.	.	0%	?
CCCSc1nnc(NC(=O)Nc2ccc(C)cc2)s1	?	2%	22	-20	7%	?
COc1ccc(C(OCC(O)CN(C)C2CCCCC2)c2ccc(OC)cc2)cc1 (centres undefined)	16µM*	11%	-71*	-22	.	?
O=S(=O)(c1cccc2ccccc12)N1CCC2CC1c1cc(-c3ccc4c(c3)OCO4)ccc12 (centres undefined)	?	.	27	.	.	?

Screening results: PubChem, National Center for Advancing Translational Sciences (NCATS)
